# Experimental data taken from the supplement of paper PMC8728848.
# Shown is part of a subset that was picked to be rich in the strongest signals.
# Test system: GlcNAc(b1-3)Gal(b1-4)GlcNAc(b1-3)Gal(b1-4)GlcNAc(b1-2)[GlcNAc(b1-3)Gal(b1-4)GlcNAc(b1-3)Gal(b1-4)GlcNAc(b1-6)]Man(a1-6)[GlcNAc(b1-3)Gal(b1-4)GlcNAc(b1-3)Gal(b1-4)GlcNAc(b1-2)Man(a1-3)]Man(b1-4)GlcNAc(b1-4)[Fuc(a1-6)]GlcNAc
# Test: glycan array binding signal (z-score within array); higher = stronger binding
# Conditions: glycan notation: IUPAC condensed, linker removed
# Method in brief: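 Glycan array data were curated from 3228 arrays in the Consortium for Functional Glycomics database and kept only where the protein sequence was available. Glycan names were converted to IUPAC-condensed notation, and columns mapping to the same glycan were averaged. The binding signal is a within-array Z-score, averaged across arrays of the same protein sequence at different concentrations or buffers and across linkers. Negative Z-scores can be read as non-binding.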
# Chain of Avaren (Actinomycete K97) (chain, as listed by the source): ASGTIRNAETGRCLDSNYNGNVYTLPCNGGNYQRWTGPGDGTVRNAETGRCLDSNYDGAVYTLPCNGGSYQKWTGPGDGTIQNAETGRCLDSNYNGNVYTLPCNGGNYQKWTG
row,Substance,glycan array binding signal (z-score)
1,MpAFP RI GFP (Marinomonas primoryensis),1.29
2,Avaren (Actinomycete K97),-0.046
3,"Siglec-8 (Homo sapiens), Q9NYZ4",0.434
